HCMV antiviral = human cytomegalovirus inhibition; HFF cells, HCMV-luciferase reporter, 72 h; stronger effect = lower value; activity change, negative = inhibition, % at 57.5 µM; 4.5% of 410,000 active; in the data active means activity change below about -60%; inconclusive means no clear call, values can overlap the other calls; inactive means above about -39%; further: on the % scale 0 is the no-effect control and ±100 the full control effect
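Human foreskin fibroblasts infected with luciferase-reporter HCMV at MOI 1 PFU/cell, compounds at two doses. Luciferase measured 72 h post infection; normalized to buffer-only basal and Salinomycin (10uM) controls.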
Cycloheximide cs = affects cycloheximide protein synthesis inhibition readout, counter-screen; cell reporter, cycloheximide protein synthesis inhibition counterscreen; AID 2314; max response, %; 12% of 300,000 active; in the data active means max response mostly above about 13%, no sharp cut-off; inactive means mostly below about 14%; further: read at 38.3 µM for the half of the compounds with a filed dose; 0% is about no effect
Shiga inhibitor = inhibitors of Shiga toxin in Vero cells | AID 2315 | 9.2% of 290,000 active | inhibition, % at 38.7 µM | Vero cells, Shiga toxin protein synthesis inhibition reporter; in the data active means inhibition mostly above about 28%, no sharp cut-off; inactive means mostly below about 43%; further: 0% is about no effect
Pf growth 96h = P. falciparum growth inhibition at 96 hour, primary screen for plastid delayed-death inhibitors. P. falciparum luciferase reporter growth, 96 h. Potency, µM (highest dose often 28.7 µM), for inactives: top-dose activity change, negative = inhibition, actives largely listed as inhibitors. 6.9% of 320,000 active. AID 504834; further: potency means the concentration at half of the fitted maximal effect; on the % scale 0 is the no-effect control and ±100 the full control effect
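Cell-based qHTS: luciferase-tagged P. falciparum in erythrocytes (2% hematocrit, 0.05% parasitemia final) incubated with compounds for 96 hours, 37 C, 5% CO2; luciferase detection reagent then added and luminescence measured.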
Pf growth 48h = inhibits P. falciparum growth in the first generation, 48 h. Potency, µM (highest dose often 28.7 µM), without a hit: at the highest dose activity change, negative = inhibition, most hits filed as inhibitors. 5.9% of 310,000 active. AID 504832. P. falciparum luciferase growth in erythrocytes, 48 h; further: potency means the concentration at half of the fitted maximal effect; on the % scale 0 is the no-effect control and ±100 the full control effect
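Read-out is firefly luciferase luminescence from an integrated reporter in P. falciparum, so falling signal marks reduced parasite growth. Infected erythrocytes were at 2% hematocrit and 0.1% parasitemia (final) in Albumax-supplemented RPMI 1640.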
Starred values were filed as active, the others as inactive; ? = inconclusive; / = not tested or not shown. Sampled rows, rich in hits. Any-hit rate of the full collection: about 20%. Unless noted, the call rests on the fitted dose curve; in most records, active means well fitted inhibition curve with a large enough effect; inconclusive means small, poorly fitted or top-dose-only effect, or another doubt; inactive means no such curve, though single readings can be large or run the other way.

SMILES	HCMV antiviral	Cycloheximide cs	Shiga inhibitor	Pf growth 96h	Pf growth 48h
CCSc1ncnc2c1oc1ccccc12	-9	2	9	42%	52%
CC(=O)Nc1ccc(S(=O)(=O)N2CCc3c(Cl)cccc3C2)cc1	-67*	-4	-9	15µM*	/
CN(Cc1nc(-c2ccccn2)no1)S(=O)(=O)c1ccc(Br)cc1	0	3	12	/	18%
CCO[C@@H]1OC(C(=O)N2CCN(Cc3ccccc3)CC2)=C[C@H](c2cn(C(C)=O)c3ccccc23)[C@H]1CCCO	-16	0	-10	8.3µM*	8.3µM*
C#CCOCCOCCOCCNc1nc(N2CCOCC2)nc(N2CCN(C(=O)[C@H]([C@@H](C)CC)n3cc([C@@H](N)Cc4ccc(O)cc4)nn3)CC2)n1	/	1	-5	?	1.5µM*
Cc1ccc(-n2nnnc2SCC(=O)Nc2ccccc2N2CCCCC2)cc1C	-27	8	34	?	2.3µM*
CN1C(=O)C(=O)/C(=C(/O)c2ccc(Br)cc2)C1c1ccc(F)cc1 (stereo not given)	-19	0	-6	-13%	16%
CCCCNC(=O)Cn1c(=O)c2c(ncn2CC)n(Cc2ccccc2)c1=O	16	-6	-1	13µM*	-2%
CC1(C)N(O)CC(c2cccs2)=[N+]1[O-]	-14	8	11	/	3%
CC(=O)OCCC(NS(=O)(=O)OCC(Cl)(Cl)Cl)c1ccccc1 (stereo not given)	20	-1	-5	87%	47%
COC(=O)c1ccccc1NC(=O)C(C)n1nc(C)c2c(C)n(-c3ccccc3)nc2c1=O (stereo not given)	?	-4	-2	9.3µM*	?
COc1cc(-n2c(=O)c3ccccc3n(CC(=O)OCc3ccccc3)c2=O)cc(OC)c1OC	-7	-3	-14	9.3µM*	10%
C=Cc1ccc(CSc2nnc(C)n3c2cc2occc23)cc1	0	/	/	/	/
COc1ccc([N+](=O)[O-])cc1N(CC(=O)NCCSc1ccccc1)S(C)(=O)=O	5	-3	-4	2%	18%
COc1cccc(CNC(=O)COC(=O)CCCNC(=O)c2ccc(Cl)cc2)c1	-36	/	/	14%	10%
CC1CCC2(CC1)NC(=O)N(CC(=O)Nc1ccc(N3CCCCC3)cc1)C2=O (stereo not given)	-25	/	/	/	/
CCOc1ccccc1C1CC(=O)Nc2c1c(=O)n(C)c1ncnn21 (stereo not given)	-8	/	/	/	/
O=C1CC(c2ccccc2)NC(=O)N1 (stereo not given)	-99*	0	1	35%	18%
CCOC(=O)N1CCC2(CC1)NCCc1c2[nH]c2ccccc12	-13	-3	3	14%	?
CCCCCCCN=CC1=C(O)CC(c2ccccc2)CC1=O (stereo not given)	-29	-3	-2	-7%	-10%
CC(=O)Nc1ccc(N)cc1	8	/	/	-19%	21%
CCOc1cc2c3c(c1)C(C)=CC(C)(C)N3C(=O)C2=O	-63*	-3	5	17%	-5%
COc1ccccc1NC(=S)NNC(=O)c1cc(C)n(C)n1	-9	7	4	58%	/
Cc1ccc(C)c(-n2cc(CNC(C)Cn3cncn3)c(-c3ccccc3)n2)c1 (stereo not given)	-28	-1	-17	?	13µM*
Cc1ccc(S(=O)(=O)N(CC(=O)N2CCOCC2)c2ccc(C(C)C)cc2)cc1	-19	16	-17	10µM*	-18%
SMILES	HCMV antiviral	Cycloheximide cs	Shiga inhibitor	Pf growth 96h	Pf growth 48h
O=C(CCS(=O)(=O)c1cc2c(cc1Cl)NC(=O)CO2)NCCc1ccc(Cl)cc1	12	/	/	/	/
COc1ccc(Cc2nc3ccc(C(=O)N(C)Cc4nccs4)cc3o2)cc1OC	-65*	11	12	?	-5%
O=C(O)CCC(=O)N1CCN(c2ccccn2)CC1	-13	-2	-11	33%	26%
CN1CCN(c2ccc(-c3ccnn3C(=O)Nc3cccc(C(F)(F)F)c3)cc2)CC1	-3	43*	28	-7%	-74%
CC(=O)Cc1nsc(NC(=O)c2cccs2)n1	35	31*	16	18%	34%
CN(C)c1ccc(CNCc2cccnc2)cc1	53	/	/	/	/
CC(=O)COc1ccc2c(C)c(C)c(=O)oc2c1	192	52*	79*	?	0%
CCC1CN(C(=O)N2CCC(C(=O)N3CCN(c4ccccc4)CC3)CC2)c2ccccc2O1 (stereo not given)	-17	/	/	/	/
Cc1ccc2c(=O)c3cccc(CC(=O)O)c3oc2c1C	/	-5	20	/	/
Cc1onc(-c2ccccc2)c1C(=O)NCc1ccccc1F	-17	-3	-5	3%	7%
Cc1ccc(N(CC(=O)NCC2CCCO2)C(=O)CCC(=O)Nc2ccccn2)cc1 (stereo not given)	-4	-7	11	0.59µM*	-7%

Screening data as filed in PubChem.
